The record followed here is PubChem BioAssay (NCATS).

Results filed as inconclusive are left out. Activity calls are given as the source filed them. Calls come from the whole dose curve; as a rule, active = well fitted curve in the direction sought with a large enough effect; inconclusive = small, poorly fitted or top-dose-only effect, or another doubt; inactive = no such curve, though single readings can be large; an effect the other way counts as inactive or inconclusive.

A short description of the first experiment: MultiTox-Fluor Cytotoxicity Assay - LYMP1-003 - Dead Cells (AID 961).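 Note: cells exposed to compound for 16 h at 37 °C; nearly all actives have a fitted effect of over 70% in size.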 The settings on record: LYMP1-003 lymphoblastoid cells, dead-cell protease fluorescence; series mostly up to 92.2 µM. The essentials:
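LYMP1-003 lymphoblastoid, 2500 cells/well, 5 hr settle then 16 hr cpd at 37 C; MultiTox-Fluor reagent 60 min RT; Ex/Em 485/520 dead-cell signal; norm. DMSO = 0%, 15 uM tetraoctylammonium bromide = 100%; Hill AC50.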
Turning to `CC(=O)Nc1ccc(C(=O)O)cc1`, the compound was classed as inactive.
Still for that read-out and setting: as for `CCCC(O)C(CC)CO` (centres undefined), the entry is “inactive”; as for `O=C(c1ccccc1)C(O)c1ccccc1` (centres undefined), “inactive”; as for `FC(F)(F)C(Cl)Br` (centres undefined), “inactive”.
Regarding `CCCCCC(N)=O`, the outcome was inactive.
As to `COc1ccc(O)cc1`, the call was inactive.
On the same count and under the same terms, as for `CCCCCCCC(=O)OCC(COC(=O)CCCCCCC)OC(=O)CCCCCCC`, the entry is “inactive”; as for `O=C1C(c2[nH]c3ccccc3c2O)=Nc2ccccc21`, “inactive”.
On the same count and under the same terms, as for `O=C1c2cccc(O)c2C(=O)c2c(O)cccc21`, the entry is “inactive”; as for `C=CCNC(N)=S`, “inactive”.
Turning to `Cc1c(N(C)C)c(=O)n(-c2ccccc2)n1C`, the compound was classed as inactive.

The nature of a further experiment: MultiTox-Fluor Cytotoxicity Assay - LYMP1-003 - Live Cells (AID 962).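 Note: cells exposed to compound for 16 hours at 37 °C; cytotoxic hits lower the live-cell protease signal.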 To be noted: LYMP1-003 lymphoblastoid cells, MultiTox-Fluor live-cell protease fluorescence; series mostly up to 92.2 µM. Summed up: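 Human lymphoblastoid line LYMP1-003 in complete culture medium, treated 16 hr with titrated compounds. Viable cells quantified via cell-permeant GF-AFC substrate fluorescence; AC50 derived by Hill fitting.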
As for `CC(=O)Nc1ccc(C(=O)O)cc1`, the result was inactive.
Still for that read-out and setting: as for `CCCC(O)C(CC)CO` (centres undefined), the entry is “inactive”; as for `O=C(c1ccccc1)C(O)c1ccccc1` (centres undefined), “inactive”; as for `FC(F)(F)C(Cl)Br` (centres undefined), “inactive”.
On to `CCCCCC(N)=O`, for which the call was inactive.
As for `COc1ccc(O)cc1`, the result was inactive.
Still for that read-out and setting: as for `CCCCCCCC(=O)OCC(COC(=O)CCCCCCC)OC(=O)CCCCCCC`, the entry is “inactive”; as for `O=C1C(c2[nH]c3ccccc3c2O)=Nc2ccccc21`, “inactive”; as for `O=C1c2cccc(O)c2C(=O)c2c(O)cccc21`, “inactive”.
In the case of `C=CCNC(N)=S`, the compound was classed as inactive.
Same read-out and setting: as for `Cc1c(N(C)C)c(=O)n(-c2ccccc2)n1C`, the entry is “inactive”.

The next experiment is described as follows: Cell Viability - LYMP1-003 - Assay at 24 hr (AID 963). The settings on record: LYMP1-003 lymphoblastoid cell viability; series mostly up to 92.2 µM. Summed up:
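The lymphoblastoid line was treated with titrated compounds for 24 hours, and viable cell number estimated from luciferase-based ATP luminescence.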
With `CC(=O)Nc1ccc(C(=O)O)cc1`, the compound was classed as inactive.
With `CCCC(O)C(CC)CO` (centres undefined), the outcome was inactive.
Same read-out and setting: as for `O=C(c1ccccc1)C(O)c1ccccc1` (centres undefined), the entry is “inactive”; as for `FC(F)(F)C(Cl)Br` (centres undefined), “inactive”.
In the case of `CCCCCC(N)=O`, the compound was classed as inactive.
As to `COc1ccc(O)cc1`, the outcome was inactive.
With `CCCCCCCC(=O)OCC(COC(=O)CCCCCCC)OC(=O)CCCCCCC`, the result was inactive.
For `O=C1C(c2[nH]c3ccccc3c2O)=Nc2ccccc21`, the result was inactive.
As to `O=C1c2cccc(O)c2C(=O)c2c(O)cccc21`, the outcome was inactive.
The same measure, in the same setting: as for `C=CCNC(N)=S`, the entry is “inactive”; as for `Cc1c(N(C)C)c(=O)n(-c2ccccc2)n1C`, “inactive”.

A further experiment in a line: Cell Viability - LYMP1-003 - Assay at 40 hr (AID 964). Note: nearly all actives have a fitted effect of over 60% in size. To be noted: LYMP1-003 lymphoblastoid viability; series mostly up to 92.2 µM. Summed up:
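Acute toxicity is scored as a concentration-dependent loss of intracellular ATP in LYMP1-003 cells (2500/well, complete medium) after 40 hr at 37 C, measured by CellTiter-Glo luminescence; AC50 values derive from standard Hill modelling.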
With `CC(=O)Nc1ccc(C(=O)O)cc1`, the result was inactive.
Take `CCCC(O)C(CC)CO` (centres undefined): the result was inactive.
Still for that read-out and setting: as for `O=C(c1ccccc1)C(O)c1ccccc1` (centres undefined), the entry is “inactive”; as for `FC(F)(F)C(Cl)Br` (centres undefined), “inactive”.
On to `CCCCCC(N)=O`, for which the compound was classed as inactive.
Regarding `COc1ccc(O)cc1`, the compound was called inactive.
As for `CCCCCCCC(=O)OCC(COC(=O)CCCCCCC)OC(=O)CCCCCCC`, the compound was classed as inactive.
Take `O=C1C(c2[nH]c3ccccc3c2O)=Nc2ccccc21`: the call was inactive.
Still for that read-out and setting: as for `O=C1c2cccc(O)c2C(=O)c2c(O)cccc21`, the entry is “inactive”.
For the compound `C=CCNC(N)=S`, the call was inactive.
The same measure, in the same setting: as for `Cc1c(N(C)C)c(=O)n(-c2ccccc2)n1C`, the entry is “inactive”.
